Reference: the supplement of paper PMC4466140

These binders were tested against ScBbc1 (assay: SPOT peptide array binding signal intensity (averaged, normalized) (arbitrary units (background-subtracted, floor 0; scale differs between SH3 domains)); higher = stronger binding of the SH3 domain to the peptide).
Summary of the method: (§1)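 Spot intensities were captured after detection with anti-GST antibody, an HRP-linked anti-mouse secondary and luminol, and quantified with Genespotter. The probes were GST-fused SH3 domains from four yeast species, produced in E. coli BL21(DE3), purified on glutathione Sepharose and incubated at 10 μg/ml overnight at 4°C on cellulose-bound synthetic 15-mer peptides with cysteines replaced by serines. Binding signal is the normalized, background-subtracted spot intensity averaged over replicates, and its arbitrary units differ between domains.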

Binder	SPOT peptide array binding signal intensity
RKQRSIPLSPIVPES	20.2

What follows are binders tested against ScBem1-D1 in the same assay as above.
Summary of the method: as §1

Binder	SPOT peptide array binding signal intensity
RKQRSIPLSPIVPES	7

The binders below were run against ScBzz1-D1 in the same assay as above.
Summary of the method: as §1

Binder	SPOT peptide array binding signal intensity
RKQRSIPLSPIVPES	25.5

The binders below were run against ScBzz1-D2 in the same assay as above.
Summary of the method: as §1

Binder	SPOT peptide array binding signal intensity
RKQRSIPLSPIVPES	12.5

What follows are binders tested against ScCyk3 in the same assay as above.
Summary of the method: as §1

Binder	SPOT peptide array binding signal intensity
RKQRSIPLSPIVPES	37

These binders were tested against ScFus1 in the same assay as above.
Summary of the method: as §1

Binder	SPOT peptide array binding signal intensity
RKQRSIPLSPIVPES	98

Each binder was assayed against ScHof1 in the same assay as above.
Summary of the method: as §1

Binder	SPOT peptide array binding signal intensity
RKQRSIPLSPIVPES	0.5

These binders were tested against ScHse1 in the same assay as above.
Summary of the method: as §1

Binder	SPOT peptide array binding signal intensity
RKQRSIPLSPIVPES	679

These binders were tested against ScLsb1 in the same assay as above.
Summary of the method: as §1

Binder	SPOT peptide array binding signal intensity
RKQRSIPLSPIVPES	1.75

The binders below were run against ScLsb2 in the same assay as above.
Summary of the method: as §1

Binder	SPOT peptide array binding signal intensity
RKQRSIPLSPIVPES	2

What follows are binders tested against ScLsb3 in the same assay as above.
Summary of the method: as §1

Binder	SPOT peptide array binding signal intensity
RKQRSIPLSPIVPES	243

These binders were tested against ScLsb4 in the same assay as above.
Summary of the method: as §1

Binder	SPOT peptide array binding signal intensity
RKQRSIPLSPIVPES	9

These binders were tested against ScMyo3 in the same assay as above.
Summary of the method: as §1

Binder	SPOT peptide array binding signal intensity
RKQRSIPLSPIVPES	7

What follows are binders tested against ScMyo5 in the same assay as above.
Summary of the method: as §1

Binder	SPOT peptide array binding signal intensity
RKQRSIPLSPIVPES	6.25

Each binder was assayed against ScNbp2 in the same assay as above.
Summary of the method: as §1

Binder	SPOT peptide array binding signal intensity
RKQRSIPLSPIVPES	142

These binders were tested against ScPex13 in the same assay as above.
Summary of the method: as §1

Binder	SPOT peptide array binding signal intensity
RKQRSIPLSPIVPES	4.5

The binders below were run against ScRvs167 in the same assay as above.
Summary of the method: as §1

Binder	SPOT peptide array binding signal intensity
RKQRSIPLSPIVPES	39.7

The binders below were run against ScSho1 in the same assay as above.
Summary of the method: as §1

Binder	SPOT peptide array binding signal intensity
RKQRSIPLSPIVPES	284

These binders were tested against ScSla1-D1-D2 in the same assay as above.
Summary of the method: as §1

Binder	SPOT peptide array binding signal intensity
RKQRSIPLSPIVPES	193

Each binder was assayed against ScSla1-D3 in the same assay as above.
Summary of the method: as §1

Binder	SPOT peptide array binding signal intensity
RKQRSIPLSPIVPES	57.2

These binders were tested against SpAbp1-D1 in the same assay as above.
Summary of the method: as §1

Binder	SPOT peptide array binding signal intensity
RKQRSIPLSPIVPES	85

The binders below were run against SpBbc1 in the same assay as above.
Summary of the method: as §1

Binder	SPOT peptide array binding signal intensity
RKQRSIPLSPIVPES	0.25

What follows are binders tested against SpBzz1-D1 in the same assay as above.
Summary of the method: as §1

Binder	SPOT peptide array binding signal intensity
RKQRSIPLSPIVPES	171

The binders below were run against SpBzz1-D2 in the same assay as above.
Summary of the method: as §1

Binder	SPOT peptide array binding signal intensity
RKQRSIPLSPIVPES	0.5

The binders below were run against SpCyk3 in the same assay as above.
Summary of the method: as §1

Binder	SPOT peptide array binding signal intensity
RKQRSIPLSPIVPES	1.5

Each binder was assayed against SpHof1 in the same assay as above.
Summary of the method: as §1

Binder	SPOT peptide array binding signal intensity
RKQRSIPLSPIVPES	26.8

Each binder was assayed against SpHof1-2 in the same assay as above.
Summary of the method: as §1

Binder	SPOT peptide array binding signal intensity
RKQRSIPLSPIVPES	2.25

Each binder was assayed against SpHof1-3 in the same assay as above.
Summary of the method: as §1

Binder	SPOT peptide array binding signal intensity
RKQRSIPLSPIVPES	340

Each binder was assayed against SpHse1 in the same assay as above.
Summary of the method: as §1

Binder	SPOT peptide array binding signal intensity
RKQRSIPLSPIVPES	293

The binders below were run against SpLsb1 in the same assay as above.
Summary of the method: as §1

Binder	SPOT peptide array binding signal intensity
RKQRSIPLSPIVPES	2

What follows are binders tested against SpLsb4 in the same assay as above.
Summary of the method: as §1

Binder	SPOT peptide array binding signal intensity
RKQRSIPLSPIVPES	25.5

Each binder was assayed against SpMyo1 in the same assay as above.
Summary of the method: as §1

Binder	SPOT peptide array binding signal intensity
RKQRSIPLSPIVPES	3

Each binder was assayed against SpNbp2 in the same assay as above.
Summary of the method: as §1

Binder	SPOT peptide array binding signal intensity
RKQRSIPLSPIVPES	115

The binders below were run against SpPex13 in the same assay as above.
Summary of the method: as §1

Binder	SPOT peptide array binding signal intensity
RKQRSIPLSPIVPES	≤ 0

These binders were tested against SpRvs167 in the same assay as above.
Summary of the method: as §1

Binder	SPOT peptide array binding signal intensity
RKQRSIPLSPIVPES	18.8

Each binder was assayed against SpSla1-D1-D2 in the same assay as above.
Summary of the method: as §1

Binder	SPOT peptide array binding signal intensity
RKQRSIPLSPIVPES	≤ 0

What follows are binders tested against SpSla1-D3 in the same assay as above.
Summary of the method: as §1

Binder	SPOT peptide array binding signal intensity
RKQRSIPLSPIVPES	1
